# Measurements: PubChem BioAssay AID602438 (Sanford-Burnham Center for Chemical Genomics, 2012)
# Where “and” joins values, the source holds several entries; their conditions need not be identical. Identical values can stand only once. Among all 360,000 compounds or so, about 3,100 (0.86%) were called active. The sample holds actives, similar compounds and a random draw of the others, so the mix is not that of the screen. A number with no mark means an inactive call.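 Rule for the calls: active = inhibition or corrected inhibition above about 18%, plus a signal ratio from 0.5 to 1.5 (limit read from the data, passing the limit was not always enough); inactive = the rest.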
# Biological target: Neuropilin-1 (Homo sapiens) (UniProt O14786)
# Assay: modulators of CendR peptide binding to NRP-1, primary screen, biochemical, fluorescence polarization, uHTS (AID 602438)
# Conditions: FAM-RPARPAR peptide binding to NRP-1, fluorescence polarization; at 25 µM; stronger effect = higher value
# Sequence of Neuropilin-1 (Homo sapiens) (O14786 whole entry, looked up): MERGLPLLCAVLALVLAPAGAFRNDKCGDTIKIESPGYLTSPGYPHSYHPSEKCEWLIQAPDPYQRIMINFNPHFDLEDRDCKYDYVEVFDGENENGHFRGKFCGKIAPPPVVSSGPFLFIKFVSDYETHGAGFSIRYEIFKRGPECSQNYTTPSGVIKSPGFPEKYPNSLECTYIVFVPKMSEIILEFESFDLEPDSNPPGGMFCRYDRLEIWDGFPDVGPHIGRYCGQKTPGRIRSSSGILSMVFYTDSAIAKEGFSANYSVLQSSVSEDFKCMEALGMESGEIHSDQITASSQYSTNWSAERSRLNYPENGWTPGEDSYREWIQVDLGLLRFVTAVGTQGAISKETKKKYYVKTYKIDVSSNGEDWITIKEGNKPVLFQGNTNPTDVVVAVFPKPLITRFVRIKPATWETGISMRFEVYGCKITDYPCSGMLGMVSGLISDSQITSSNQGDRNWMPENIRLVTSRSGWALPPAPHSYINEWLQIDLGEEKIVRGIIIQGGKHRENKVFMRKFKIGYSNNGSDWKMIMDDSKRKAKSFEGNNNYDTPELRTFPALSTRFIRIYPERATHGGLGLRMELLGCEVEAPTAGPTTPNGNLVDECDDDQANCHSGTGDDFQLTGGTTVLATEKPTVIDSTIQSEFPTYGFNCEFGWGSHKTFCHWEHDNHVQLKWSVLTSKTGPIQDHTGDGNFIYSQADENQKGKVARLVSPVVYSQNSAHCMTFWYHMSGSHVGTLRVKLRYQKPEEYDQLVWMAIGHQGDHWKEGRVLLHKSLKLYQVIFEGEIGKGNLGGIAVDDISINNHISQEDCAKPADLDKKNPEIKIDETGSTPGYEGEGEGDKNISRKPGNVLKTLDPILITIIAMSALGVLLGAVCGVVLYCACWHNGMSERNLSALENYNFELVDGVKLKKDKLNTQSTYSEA
row,Structure (SMILES),inhibition
1,COc1ccc(NC(=O)c2cc(=O)[nH]c3ccccc23)cc1S(=O)(=O)N1CCOCC1,26.2% (active)
2,O=C(Nc1nnc(COc2ccccc2)s1)Nc1ccccc1F,-10.8%
3,CCOC(=O)CSc1nncc2ccc(OC)c(OC)c12,-16.1%
4,Cc1cc(C)c(CN2CCN(C(=O)Cn3ccc(NC(=O)OCc4ccccc4)nc3=O)CC2)c(C)c1,3.3%
5,COc1ccc(OC)c(S(=O)(=O)Nc2c(C)nn(C)c2C)c1,16.5% (active)
6,CCCCc1c(-c2ccc(Br)cc2)ncn1CCc1ccccc1OC,12.7%
7,Cc1cc(CNC(=O)C2CCC(=O)N(CCc3ccc(Cl)cc3)C2)no1 (stereo not drawn),28.7% (active)
8,Cc1ccccc1NC(=O)CSc1ccc2nnc(-c3ccccn3)n2n1,8.8%
9,COC(=O)C1[C@H]2SC(C)(C)C(C(=O)OC)N2C(=O)N1Cc1nc2ccccc2s1 (stereo partly drawn),4.5%
10,O=C(CN(C(=O)c1csnn1)c1ccc(Br)cc1)NC1CCCC1,3.2%
11,Oc1ccc(-c2nncn2-c2ccccc2)cc1,2.8%
12,COc1cc2c(cc1OC)C(C(C)C)=NC(C)(C)C2,-1.6%
13,O=C(Cn1cc(C(F)(F)F)ccc1=O)Nc1ccc2c(c1)OCCO2,-9.1%
14,Cn1c(=O)cc(OCCCC(=O)N2CCN(c3ccccn3)CC2)c2ccccc21,-0.5%
15,COC(=O)C1CCN(C(=O)c2ccc3oc(Cc4ccc(Cl)cc4)nc3c2)CC1,8.2%
16,CCc1oc(-c2ccc(OC)cc2)c(C(=O)OCCCCCO)c1C(C)OCCO (stereo not drawn),23% (active)
17,O=C(CSc1nccn1-c1cccc(F)c1)NC1CCCC1,-2.9%
18,O=C(CC1SC(=Nc2ccccc2F)N(CCN2CCOCC2)C1=O)Nc1ccc(F)cc1F (stereo not drawn),-6.8%
19,CCNC(=O)N(CC)C[C@H]1N[C@@](CC)(C(=O)OC)[C@H]2C(=O)N(Cc3ccccc3)C(=O)[C@@H]12,-9.5%
20,Cc1ccc(C2=Nc3c(ccc4ccccc34)C(c3ccncc3)=NN2)cc1,25.8% (active)

row,Structure (SMILES),inhibition
1,Cc1ccccc1CCN(CC(=O)NC1CCCCC1)C(=O)c1csnn1,-9.2%
2,CCCn1nc2cc(C(=O)NCc3ccccc3)ccc2c1OCC,27% (active)
3,O=C(/C=N/O)Nc1ccccc1,3.7%
4,O=C(c1ccc(F)cc1)n1c(=S)nc2ccccn21,-0.8%
5,Cc1ccc(CC2CC(=O)N(c3ccc4c(c3)OCCO4)C2=O)cc1 (stereo not drawn),4.8%
6,CC(=O)C1=CCC(c2ccccc2)N(S(=O)(=O)c2ccc(C)cc2)C1 (stereo not drawn),-3.9%
7,Nc1c(C(=O)c2cccs2)sc2nsc(SCCN3CCCCC3)c12,131%
8,CC1(C(=O)NCc2ccc3c(c2)OCO3)CCN1C(=O)Cc1cccs1 (stereo not drawn),3%
9,CCOC(=O)Nc1sc(C(=O)N(C)C)c(C)c1C(=O)OCC,26.1% (active)
10,CC(C)(C)NC(=O)C(c1ccncc1)N(C(=O)CNC(=O)c1ccco1)c1ccc2c(c1)OCO2 (stereo not drawn),4%
11,NS(=O)(=O)c1ccc(CCNC(=O)c2nc(CS(=O)(=O)c3ccc(Cl)cc3)no2)cc1,-1.3%
12,Cc1nnc(SCC(=O)NC(=O)NC2CCCC2)n1N,30.1% (active)
13,O=C(COC(=O)c1cccnc1Cl)NC12CC3CC(CC(C3)C1)C2,8%
14,Cc1ccc(S(=O)(=O)NC(=O)c2cccc(C)c2)cc1,-0.5%
15,N#C/C=C\Oc1ccc(Cl)cc1N,-3.7%
16,COc1cc(/C=C/C(=O)OCC(=O)Nc2cccc(Oc3ccccc3)c2)ccc1O,-3.6%
17,CCN(CC)C(=O)COc1coc(CN2CCN(Cc3ccccc3)CC2)cc1=O,0.6%
18,CCN(CC)CCN1C(=O)C2C(C(=O)Nc3ccc(Br)cc3)C3C=CC2(O3)C1C(=O)NC1CCCCC1 (stereo not drawn),10%
19,CC(C)CN(C(=O)c1cccc(S(=O)(=O)N2CCCCC2)c1)C1CCS(=O)(=O)C1 (stereo not drawn),-6.3%
20,CCOC(=O)N1CCN(Cc2nc3c(c(=O)n(C)c(=O)n3C)n2Cc2ccccc2)CC1,-7.4%

row,Structure (SMILES),inhibition
1,CCOC(=O)CSc1nc(N2CCOCC2)c2c(c1C#N)CC(C(C)C)OC2 (stereo not drawn),-2%
2,Cc1onc(-c2ccccc2)c1C(=O)N1CCN(S(=O)(=O)c2ccccc2C(F)(F)F)CC1,-195%
3,COCCN1C(=O)N[C@@H](CCc2ccccc2)[C@H](C(C)=O)[C@H]1C,23.7% (active)
4,CCN(C[C@H]1N[C@@](CC)(C(=O)OC)[C@H]2C(=O)N(C)C(=O)[C@@H]12)C(=O)Nc1ccc(F)cc1,33.4% (active)
5,CO[C@@H]1CN(C)C(=O)c2cc(NC(=O)Nc3cc(F)ccc3F)ccc2OC[C@H](C)N(C(=O)c2ccccn2)C[C@@H]1C,2.7%
6,COC(=O)C(Cc1c[nH]c2ccccc12)NC(=O)CCNC(=O)c1ccco1 (stereo not drawn),22.2% (active)
7,CCN(CC(=O)Nc1cc(Cl)ccc1C)C(=O)Cn1c(=O)cnc2ccccc21,9%
8,CCc1ccnc(NC(=O)Nc2ccc(OCc3ccccc3)cc2)c1,2.7%
9,Cc1nc(C(F)(F)F)ccc1C(=O)N1CCC1(C)C(=O)NS(=O)(=O)c1ccccc1Cl (stereo not drawn),13.8%
10,CC1(C)SC2C(NC(=O)COc3ccccc3)C(=O)N2C1C(=O)O (stereo not drawn),-22.6% and -10.8%
11,Cc1ccc(C(C(=O)NCC2CCCO2)N(C(=O)c2snc(C(N)=O)c2N)c2ccc(C(C)C)cc2)o1 (stereo not drawn),-5.9%
12,CC(C)COC(=O)C1C2C=CC3(CN(C(C)c4ccc(Br)cc4)C(=O)C13)O2 (stereo not drawn),27.4% (active)
13,Cc1cccc(C(=O)Nc2ccccc2C(=O)NCc2cccnc2)c1,3.7%
14,CCNC(=S)N(CCc1c(C)[nH]c2ccc(C)cc12)Cc1ccco1,-23.4%
15,CC(=O)Nc1cccc(NC(=O)CSc2nccn2Cc2ccc(F)cc2)c1,0.6%
16,CCc1ccc(-c2nc(SCC(=O)NC3CCCC3)n[nH]2)cc1,-8.8%
17,COC(=O)Cc1ccc(OCC(=O)Nc2ccc(OC(F)(F)F)cc2)cc1,1.7%
18,O=C1CCC(Cc2ccccc2)N1 (stereo not drawn),-7%
